From PubChem BioAssay (NCATS) come the findings set out here.

Test [1] concerns the target Rap guanine nucleotide exchange factor 3 (Homo sapiens) (UniProt O95398). Description: Confirmatory qHTS for antagonist of cAMP-regulated guanine nucleotide exchange factor 3 (EPAC1) (AID 1645880). Further: nearly all actives have a fitted effect of over 55% in size. Further: potency means the concentration at half of the fitted maximal effect. The method, boiled down: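 Nucleotide exchange uses 100 nM EPAC1, 250 nM RAP1B-BODIPY-GDP and 50 uM GDP, with compounds in a concentration-titration series. After 5 min at room temperature, fluorescence (480 nm ex/540 nm em) is read every 5 min for 30 min. Data are normalized to control ATA and DMSO.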
For orientation: In qHTS, concentration-response curves come from the screen itself.

Test [2] shares this target. Description: Confirmatory qHTS for agonist of cAMP-regulated guanine nucleotide exchange factor 3 (EPAC1) (AID 1645881).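 Further: EPAC1 catalysed release of BODIPY-GDP from Rap1B seen as fluorescence loss; 100% = effect of cAMP agonist control; nearly all actives have a fitted effect of over 75% in size.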
Test [3] concerns the target Rap guanine nucleotide exchange factor 4 (Homo sapiens) (UniProt Q8WZA2). Description: Confirmatory qHTS for agonist of cAMP-regulated guanine nucleotide exchange factor 4 (EPAC2) (AID 1645884).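 Further: nucleotide exchange releases bodipy-GDP from Rap1 and this lowers its fluorescence; on the % scale 0 is the no-effect control and ±100 the full control effect; nearly all actives have a fitted effect of over 65% in size.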
Test [4] shares this target. Description: Confirmatory qHTS for antagonist of cAMP-regulated guanine nucleotide exchange factor 4 (EPAC2) (AID 1645885). Further: nearly all actives have a fitted effect of over 25% in size. Further: potency means the concentration at half of the fitted maximal effect. On activity change, negative = inhibition: on the % scale 0 is the no-effect control and ±100 the full control effect.
Test [5] has as its target Rap guanine nucleotide exchange factor 3 (Homo sapiens) (UniProt O95398). Description: Counterscreen qHTS for antagonist of cAMP-regulated guanine nucleotide exchange factor 3 (EPAC1) (AID 1645888).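 Further: fluorescence loss as bound BODIPY-GDP is released from Rap1B; % of control where 0% means no effect.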 A digest of the protocol: (§1)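 Rap1B-BODIPY-GDP 250 nM + GDP 50 uM; cpds 7-pt, final 9.74 nM–152 uM (activator mode) or from 7.32 nM upwards (inhibitor mode); RT; FI 480/540 nm at 5 and 30 min, then ± cAMP, reread.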
Background: A counterscreen serves to expose hits that act by an unwanted route or on another target.

The target is the same in test [6]. Description: Counterscreen qHTS for agonist of cAMP-regulated guanine nucleotide exchange factor 3 (EPAC1) (AID 1645889). Further: % of control where 0% means no effect; nearly all actives have a fitted effect of over 40% in size. A digest of the protocol: as §1

Inconclusive results are not listed. Values without a mark were called inactive. Active and inactive are the calls of the source. The call rests on the fitted dose curve; in most records, active means well fitted curve in the direction sought with a large enough effect; inconclusive means small, poorly fitted or top-dose-only effect, or another doubt; inactive means no such curve, though single readings can be large; an effect the other way counts as inactive or inconclusive.

Rap guanine nucleotide exchange factor 3 (Homo sapiens), sequence (O95398 whole entry, looked up): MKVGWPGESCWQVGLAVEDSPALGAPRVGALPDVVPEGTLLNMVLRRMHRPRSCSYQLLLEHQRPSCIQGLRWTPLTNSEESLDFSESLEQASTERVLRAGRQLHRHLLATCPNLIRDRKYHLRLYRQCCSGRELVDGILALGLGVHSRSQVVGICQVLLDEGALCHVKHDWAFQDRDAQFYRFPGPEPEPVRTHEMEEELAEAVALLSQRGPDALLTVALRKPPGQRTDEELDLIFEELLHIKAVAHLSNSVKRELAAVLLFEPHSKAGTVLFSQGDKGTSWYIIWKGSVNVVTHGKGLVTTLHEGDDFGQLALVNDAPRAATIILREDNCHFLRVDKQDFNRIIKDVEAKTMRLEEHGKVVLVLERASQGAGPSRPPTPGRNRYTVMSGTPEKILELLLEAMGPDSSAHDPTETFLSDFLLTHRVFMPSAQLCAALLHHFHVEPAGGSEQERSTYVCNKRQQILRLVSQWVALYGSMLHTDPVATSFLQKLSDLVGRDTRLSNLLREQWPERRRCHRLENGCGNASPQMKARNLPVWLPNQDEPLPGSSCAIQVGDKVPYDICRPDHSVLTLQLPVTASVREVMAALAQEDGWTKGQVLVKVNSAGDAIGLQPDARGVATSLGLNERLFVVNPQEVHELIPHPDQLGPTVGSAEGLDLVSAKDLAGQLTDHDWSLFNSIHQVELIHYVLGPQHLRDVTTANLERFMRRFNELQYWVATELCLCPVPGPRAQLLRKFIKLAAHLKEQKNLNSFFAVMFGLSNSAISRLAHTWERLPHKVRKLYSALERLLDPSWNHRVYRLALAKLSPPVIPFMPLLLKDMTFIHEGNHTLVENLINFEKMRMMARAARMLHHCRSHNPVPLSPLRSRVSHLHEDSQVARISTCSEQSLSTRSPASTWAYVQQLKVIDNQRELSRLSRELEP
Rap guanine nucleotide exchange factor 4 (Homo sapiens), sequence (Q8WZA2 whole entry, looked up): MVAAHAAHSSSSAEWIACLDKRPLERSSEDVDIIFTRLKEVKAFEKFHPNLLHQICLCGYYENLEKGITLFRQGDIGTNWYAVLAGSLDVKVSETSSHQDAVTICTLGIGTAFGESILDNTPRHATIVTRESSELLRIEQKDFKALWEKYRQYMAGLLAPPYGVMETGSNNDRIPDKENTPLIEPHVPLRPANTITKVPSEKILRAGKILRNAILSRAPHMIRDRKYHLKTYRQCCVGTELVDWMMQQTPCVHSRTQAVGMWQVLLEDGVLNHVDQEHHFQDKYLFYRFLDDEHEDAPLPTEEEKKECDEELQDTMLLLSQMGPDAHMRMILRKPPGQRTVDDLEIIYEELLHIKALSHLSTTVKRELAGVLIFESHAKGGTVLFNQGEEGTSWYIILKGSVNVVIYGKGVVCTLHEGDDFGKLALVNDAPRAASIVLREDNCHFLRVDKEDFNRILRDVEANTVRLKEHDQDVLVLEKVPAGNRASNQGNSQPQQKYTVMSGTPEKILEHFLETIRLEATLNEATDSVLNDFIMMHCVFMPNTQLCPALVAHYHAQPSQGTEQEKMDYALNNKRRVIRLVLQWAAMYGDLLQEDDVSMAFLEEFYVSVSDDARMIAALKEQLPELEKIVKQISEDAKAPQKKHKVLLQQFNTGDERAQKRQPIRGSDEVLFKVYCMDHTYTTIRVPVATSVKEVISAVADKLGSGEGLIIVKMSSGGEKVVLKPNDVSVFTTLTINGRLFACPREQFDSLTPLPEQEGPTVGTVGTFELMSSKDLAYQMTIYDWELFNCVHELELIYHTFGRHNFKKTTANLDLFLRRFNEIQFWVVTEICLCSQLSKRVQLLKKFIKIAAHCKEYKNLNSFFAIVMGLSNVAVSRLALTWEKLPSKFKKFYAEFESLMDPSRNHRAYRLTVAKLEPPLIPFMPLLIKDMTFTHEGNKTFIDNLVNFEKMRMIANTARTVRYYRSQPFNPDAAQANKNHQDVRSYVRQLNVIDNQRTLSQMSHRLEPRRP

Turning to `CCOC(=O)CSc1nc(C)c2cc(C)c(C)cc2n1`, the Potency result in test [1], in test [2], in test [3], in test [4] and in test [5] was “inactive” throughout.

Regarding `COc1ccc(CNC(=O)C(=O)Nc2ccc(OC)cc2OC)cc1`, the Potency result in test [1], in test [2], in test [3], in test [4] and in test [5] was “inactive” throughout.

For the molecule `COc1ccccc1-c1ccc(Nc2cccc(C(F)(F)F)c2)nn1`, the Potency entry in test [1], in test [2], in test [3], in test [4] and in test [5] was “inactive” each time.

Consider `O=C(/C=C/c1ccc(Cl)cc1)Nc1nccs1`, for which the Potency result in test [1], in test [2] and in test [4] was “inactive” in each case. The activation in test [3] was 2.3% [at 17.1 µM, percent relative to cAMP agonist control]. For the same molecule, in test [5], the activity change, negative = inhibition was -6.03% [at 30.8 µM].

For `COc1cccc(CNC(=O)CCC(=O)N2CC(C)Sc3ccccc32)c1` (stereo not drawn), the Potency result in test [1], in test [2], in test [3], in test [4] and in test [5] was “inactive” throughout.

With `Cc1ccnc(NS(=O)(=O)c2ccc(NC(=O)Cc3c(F)cccc3Cl)cc2)n1`, the Potency entry in test [1], in test [2], in test [3], in test [4] and in test [5] was “inactive” throughout.

For `Cc1ccc(S(=O)(=O)Nc2cccc(C(=O)NCC(c3ccco3)N3CCCCC3)c2)cc1F` (stereo not drawn), the Potency result in test [1], in test [2], in test [3], in test [4] and in test [5] was “inactive” throughout.

For `CC(C)CC1C(=O)N(Cc2cn(CCC3OCCCO3)nn2)CCS(=O)(=O)N1Cc1ccc(-c2ccccc2)cc1` (stereo not drawn), the Potency entry in test [1], in test [2], in test [3], in test [4] and in test [5] was “inactive” throughout.

Regarding `COC(=O)c1ccc(NC(=O)CCOc2ccccc2)cc1`, the Potency result in test [1], in test [2], in test [3], in test [4] and in test [5] was “inactive” each time.

Take `Cc1cn2c(=O)cc(COC(=O)c3ccc(NC(=O)C(C)Oc4ccccc4)cc3)nc2s1` (stereo not drawn): the Potency result in test [1], in test [2], in test [3], in test [4] and in test [5] was “inactive” in each case.

With `CCOc1c(S(=O)(=O)N2CCCC2)ccc(Cl)c1Cl`, the Potency entry in test [1], in test [2], in test [3], in test [4] and in test [5] was “inactive” in each case.

Turning to `O=C(O)c1[nH]c2ccccc2c1C(c1cc(Br)ccc1O)c1c(C(=O)O)[nH]c2ccccc12`, the Potency in test [1] is 39.8 µM (active). Besides, the Potency entry in test [2] and in test [4] was “inactive” in each case. For the same molecule, the activation in test [3] was 11.5% [at 17.1 µM, percent relative to cAMP agonist control]. Also, the activity change, negative = inhibition in test [5] was -16.3% [at 30.8 µM].

For `CCOC(=O)Cc1nn(Cc2ccccc2)c(=O)c2ccccc12`, the Potency entry in test [1], in test [2], in test [3], in test [4] and in test [5] was “inactive” throughout.

For the molecule `N#C/C(=C(/O)CCl)c1nc2c(s1)CCc1ccccc1-2`, the Potency in test [1] is 6.75 µM (active). In addition, the Potency result in test [2], in test [3], in test [4], in test [5] and in test [6] was “inactive” throughout.

In the case of `CSc1nnc(-c2ccccc2)c(-c2ccccc2)n1`, the Potency result in test [1], in test [2], in test [3] and in test [5] was “inactive” in each case. Besides, in test [4], the Potency was 19 µM (active).

With `COc1ccc(S(=O)(=O)N2CCCCCC2)cc1C(=O)N1CCCC(C(F)(F)F)C1` (stereo not drawn), the Potency result in test [1], in test [2] and in test [4] was “inactive” each time. The activation in test [3] was 2.27% [at 17.1 µM, percent relative to cAMP agonist control]. Also, the activity change, negative = inhibition in test [5] is -17.4% [at 30.8 µM].

As to `COC(=O)c1ccccc1NC1=C/C(=N\S(=O)(=O)c2ccc(C(=O)O)cc2)c2ccccc2C1=O`, in test [1], the Potency is 22.4 µM (active). The Potency result in test [2] and in test [4] was “inactive” each time. Also, in test [3], the activation is 7.9% [at 17.1 µM, percent relative to cAMP agonist control]. Also, the activity change, negative = inhibition in test [5] is 14.1% [at 30.8 µM].

For `CCCOc1ccccc1Cn1c(=O)oc2ccccc21`, the Potency entry in test [1], in test [2], in test [3], in test [5] and in test [6] was “inactive” throughout. Moreover, the Potency in test [4] is 9.53 µM (active).

Consider `O=C(O)c1ccccc1NS(=O)(=O)c1ccc(NN=Cc2ccc(F)cc2)c([N+](=O)[O-])c1`, for which the Potency in test [1] is 26.9 µM (active). Further, the Potency entry in test [2], in test [3], in test [4] and in test [5] was “inactive” throughout.

For `COc1ccc(NS(=O)(=O)c2ccc3[nH]c4c(c3c2)CCCCCC4)cc1`, the Potency result in test [1], in test [2], in test [3] and in test [5] was “inactive” in each case. For the same molecule, the outcome in test [4] is “inactive [at 12.7 µM]”.

For `COc1ccc(C(=O)Nc2ccc(-c3cc4ccccc4oc3=O)c(C)c2)cc1Br`, the Potency result in test [1], in test [2], in test [3], in test [4] and in test [5] was “inactive” in each case.

For `CCN(CC)C(=S)Oc1c(Cl)cccc1Cl`, the Potency result in test [1], in test [2] and in test [4] was “inactive” throughout. In addition, the activation in test [3] was 7.01% [at 17.1 µM, percent relative to cAMP agonist control]. Also, the activity change, negative = inhibition in test [5] was -19.4% [at 30.8 µM].

In the case of `CNC(=O)NC(=O)C(NC1CCCc2ccccc21)c1ccccc1` (stereo not drawn), the Potency entry in test [1], in test [2], in test [3], in test [5] and in test [6] was “inactive” in each case. In test [4], the Potency was 47.8 µM (active).

As for `CC1(C)CC(=O)C=C(c2ccc(F)cc2OCc2ccccc2)C1`, the Potency entry in test [1], in test [2], in test [3], in test [4] and in test [5] was “inactive” in each case.
